In paper PMC7862700, “An all-to-all approach to the identification of sequence-specific readers for epigenetic DNA modifications on cytosine”:

Tests used:
Test in all cases: DAPPL (digital affinity profiling via proximity ligation, sequencing); 10 mM Tris-HCl pH 7.5, 50 mM NaCl, 1 mM DTT, 4% glycerol, room temperature, 30 min; GST-TFs on glutathione beads, 16-mer random dsDNA library, 0.1% formaldehyde crosslink after washing; high values mean tight binding
Conditions in all cases: protein: recombinant; tags: N-terminal GST; dsDNA, one strand shown
[1] = biological target: T1, FLI1 (Homo sapiens, UniProt Q01543 1-452)
T1 sequence: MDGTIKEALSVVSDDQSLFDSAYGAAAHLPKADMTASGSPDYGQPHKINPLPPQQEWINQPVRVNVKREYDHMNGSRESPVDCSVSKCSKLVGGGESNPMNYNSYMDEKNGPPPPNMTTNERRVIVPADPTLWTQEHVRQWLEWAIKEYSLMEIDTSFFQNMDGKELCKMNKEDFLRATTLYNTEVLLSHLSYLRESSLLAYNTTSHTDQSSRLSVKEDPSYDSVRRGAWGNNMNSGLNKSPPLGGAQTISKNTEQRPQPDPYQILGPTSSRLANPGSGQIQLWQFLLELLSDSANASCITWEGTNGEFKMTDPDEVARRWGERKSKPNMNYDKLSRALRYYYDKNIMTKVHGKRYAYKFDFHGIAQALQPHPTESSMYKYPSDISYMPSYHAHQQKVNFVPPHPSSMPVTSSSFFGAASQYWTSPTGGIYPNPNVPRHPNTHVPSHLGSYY
Method in brief: (§1)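 In yeast, human transcription factors were expressed with a GST fusion, then pulled down on glutathione beads and given DNA barcodes. Pooled with a tag-only sample, they were exposed to 200 nmole of a 16-mer random double-stranded DNA library (Tris/NaCl/DTT/glycerol buffer, room temperature, 30 min), washed, crosslinked with 0.1% formaldehyde, proximity-ligated using BsaI/T4 ligase for 1 h at 37 °C, PCR-amplified and read on an Illumina NextSeq500. Each hexamer's frequency of reads for a factor, divided by the matching frequency for the tag-only sample, gives the binding signal.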

[2] = biological target: ELF1 (Homo sapiens, UniProt P32519 1-619)
Chain of ELF1 (P32519 whole entry): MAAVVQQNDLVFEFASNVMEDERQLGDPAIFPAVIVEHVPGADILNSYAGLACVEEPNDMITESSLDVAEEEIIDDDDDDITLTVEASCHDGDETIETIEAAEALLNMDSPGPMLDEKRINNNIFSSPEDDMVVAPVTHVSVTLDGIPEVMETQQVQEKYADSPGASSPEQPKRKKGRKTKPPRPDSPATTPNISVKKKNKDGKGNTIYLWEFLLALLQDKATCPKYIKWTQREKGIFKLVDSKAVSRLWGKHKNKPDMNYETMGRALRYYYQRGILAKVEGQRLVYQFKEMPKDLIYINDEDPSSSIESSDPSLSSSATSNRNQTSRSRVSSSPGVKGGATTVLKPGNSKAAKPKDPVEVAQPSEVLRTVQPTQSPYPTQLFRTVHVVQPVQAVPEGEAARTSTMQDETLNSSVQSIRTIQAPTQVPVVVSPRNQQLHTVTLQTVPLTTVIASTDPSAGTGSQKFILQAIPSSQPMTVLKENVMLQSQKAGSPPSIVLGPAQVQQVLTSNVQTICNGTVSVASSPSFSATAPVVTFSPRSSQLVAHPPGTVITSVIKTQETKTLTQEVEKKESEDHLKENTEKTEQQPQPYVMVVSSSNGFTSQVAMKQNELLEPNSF
Method in brief: as §1

[3] = biological target: SPIB (Homo sapiens, UniProt Q01892 1-262)
Chain of SPIB (Q01892 whole entry): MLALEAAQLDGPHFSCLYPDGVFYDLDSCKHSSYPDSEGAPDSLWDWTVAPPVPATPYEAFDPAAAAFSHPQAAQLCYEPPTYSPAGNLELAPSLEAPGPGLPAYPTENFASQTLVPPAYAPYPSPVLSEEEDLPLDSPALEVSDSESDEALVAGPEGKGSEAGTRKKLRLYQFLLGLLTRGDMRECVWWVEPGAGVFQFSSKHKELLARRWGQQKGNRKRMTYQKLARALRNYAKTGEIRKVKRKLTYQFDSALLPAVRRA
Method in brief: as §1

[4] = biological target: T2, ELK3 (Homo sapiens, UniProt P41970 1-407)
T2 sequence: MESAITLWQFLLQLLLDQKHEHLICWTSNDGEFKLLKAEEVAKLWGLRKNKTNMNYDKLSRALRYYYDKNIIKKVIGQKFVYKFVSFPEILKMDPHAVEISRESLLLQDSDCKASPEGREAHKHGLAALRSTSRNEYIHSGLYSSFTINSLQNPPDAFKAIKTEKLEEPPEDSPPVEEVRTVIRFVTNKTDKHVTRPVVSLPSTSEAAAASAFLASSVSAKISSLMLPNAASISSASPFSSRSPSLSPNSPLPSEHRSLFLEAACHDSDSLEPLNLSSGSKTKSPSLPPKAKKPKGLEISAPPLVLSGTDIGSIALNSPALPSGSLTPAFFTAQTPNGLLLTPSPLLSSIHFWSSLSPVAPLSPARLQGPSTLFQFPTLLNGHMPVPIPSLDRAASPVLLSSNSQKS
Method in brief: as §1

[5] = biological target: ELF4 (Homo sapiens, UniProt Q99607 1-663)
Chain of ELF4 (Q99607 whole entry): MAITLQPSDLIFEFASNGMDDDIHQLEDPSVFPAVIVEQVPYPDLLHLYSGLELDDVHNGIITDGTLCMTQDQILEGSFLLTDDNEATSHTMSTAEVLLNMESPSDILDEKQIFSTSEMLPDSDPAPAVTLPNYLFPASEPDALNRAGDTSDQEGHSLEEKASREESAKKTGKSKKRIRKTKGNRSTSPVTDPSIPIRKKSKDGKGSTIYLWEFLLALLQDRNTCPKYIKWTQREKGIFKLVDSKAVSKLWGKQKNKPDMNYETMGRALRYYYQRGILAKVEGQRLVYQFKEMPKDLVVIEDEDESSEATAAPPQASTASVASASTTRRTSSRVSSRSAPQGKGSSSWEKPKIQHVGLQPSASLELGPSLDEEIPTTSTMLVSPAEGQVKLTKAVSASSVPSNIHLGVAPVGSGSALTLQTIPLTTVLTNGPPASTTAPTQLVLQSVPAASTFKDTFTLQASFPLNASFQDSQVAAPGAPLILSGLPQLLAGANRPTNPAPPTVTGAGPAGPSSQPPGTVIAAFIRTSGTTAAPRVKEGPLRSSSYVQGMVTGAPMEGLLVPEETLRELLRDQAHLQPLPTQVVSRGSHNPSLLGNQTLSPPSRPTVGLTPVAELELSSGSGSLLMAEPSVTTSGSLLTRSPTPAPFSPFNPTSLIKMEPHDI
Method in brief: as §1

[6] = biological target: T3, ETV7 (Homo sapiens, UniProt Q9Y603 1-341)
T3 sequence: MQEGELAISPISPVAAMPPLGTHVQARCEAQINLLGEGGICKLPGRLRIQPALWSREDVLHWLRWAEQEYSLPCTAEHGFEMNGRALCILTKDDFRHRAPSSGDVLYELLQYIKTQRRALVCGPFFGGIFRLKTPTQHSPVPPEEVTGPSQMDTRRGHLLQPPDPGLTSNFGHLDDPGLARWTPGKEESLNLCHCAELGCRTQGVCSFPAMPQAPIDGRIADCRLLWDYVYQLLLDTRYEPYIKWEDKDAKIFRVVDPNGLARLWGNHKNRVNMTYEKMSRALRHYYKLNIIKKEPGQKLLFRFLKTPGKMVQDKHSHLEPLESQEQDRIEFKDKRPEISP
Method in brief: as §1

[7] = biological target: T4, SPIC (Homo sapiens, UniProt Q8N5J4 1-248)
T4 sequence: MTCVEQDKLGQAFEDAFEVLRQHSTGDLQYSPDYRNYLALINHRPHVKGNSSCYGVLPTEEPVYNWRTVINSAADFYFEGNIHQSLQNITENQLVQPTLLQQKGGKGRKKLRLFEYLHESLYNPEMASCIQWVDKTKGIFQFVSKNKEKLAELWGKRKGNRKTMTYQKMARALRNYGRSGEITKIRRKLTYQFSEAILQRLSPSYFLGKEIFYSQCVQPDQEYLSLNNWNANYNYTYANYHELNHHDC
Method in brief: as §1

[8] = biological target: T5, ETV3 (Homo sapiens, UniProt P41162-2 1-143)
T5 sequence: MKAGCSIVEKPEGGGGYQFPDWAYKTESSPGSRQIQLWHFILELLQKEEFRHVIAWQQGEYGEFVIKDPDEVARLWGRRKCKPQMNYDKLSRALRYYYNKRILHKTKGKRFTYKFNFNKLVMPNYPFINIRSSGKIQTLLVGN
Method in brief: as §1

Sequence	binding signal [1]	binding signal [2]	binding signal [3]	binding signal [4]	binding signal [5]	binding signal [6]	binding signal [7]	binding signal [8]
CAAAGT	1.01 fold enrichment (6-mer frequency, TF over GST control)	1.03 fold enrichment (6-mer frequency, TF over GST control)	1.04 fold enrichment (6-mer frequency, TF over GST control)	1.06 fold enrichment (6-mer frequency, TF over GST control)	1.03 fold enrichment (6-mer frequency, TF over GST control)	1 fold enrichment (6-mer frequency, TF over GST control)		
AGGCCC	1.01 fold enrichment (6-mer frequency, TF over GST control)					1.03 fold enrichment (6-mer frequency, TF over GST control)	1.08 fold enrichment (6-mer frequency, TF over GST control)	1.01 fold enrichment (6-mer frequency, TF over GST control)
